Counter-ions that a name gives are not always drawn.
Key:
Settings in all cases: 20 µM
[1] = system: Salmonella enterica typhimurium; test: growth AUC normalised to DMSO control (fraction of control); higher = less growth inhibition, active = hit call of the paper
How it was run: (§1)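 Three biological replicates were carried out, with OD578 read hourly for 24 h. Before inoculation at a starting OD578 of 0.01, pathogens were passaged anaerobically twice; plates were pre-reduced mGAM containing 20 μM compound and 1% DMSO, sealed with breathable membranes, and the Haemophilus parainfluenzae medium carried added hemin and NAD. Area under each growth curve was calculated by the trapezoidal rule up to the exponential-to-stationary transition and normalised to DMSO controls on the same plate.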

Shigella flexneri = test: as above
How it was run: as §1

Vibrio cholerae = test: as above
How it was run: as §1

[2] = system: Yersinia pseudotuberculosis; test: as above
How it was run: as §1

P. vulgatus RND KO = test: growth AUC normalised to DMSO control (median) (fraction of control); higher = less growth inhibition, active = hit call of the paper
How it was run: (§2)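 Area under the growth curve, calculated by the trapezoidal rule up to entry into stationary phase, was normalised to vehicle wells on the same plate. Strains had been passaged twice overnight without oxygen and then grown in mGAM in 96-well plates from OD578 0.01, each with an approved-drug library compound at 20 μM in 1% DMSO. OD578 was read hourly over 24 h in an anaerobic incubator, and the median of three biological replicates is given.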

P. vulgatus WT = test: as above
How it was run: as §2

[3] = system: S. enterica typhimurium WT; test: as above
How it was run: as §2

[4] = system: S. enterica typhimurium tolC KO; test: as above
How it was run: as §2

Measured: growth AUC normalised to DMSO control
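Wherever growth AUC normalised to DMSO control (median) is given: active when median AUC fell below 0.1.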

C=C1C[C@H]2[C@@H]3C=C(C)C4=CC(=O)CC[C@]4(C)[C@H]3CC[C@]2(C)[C@@]1(OC(C)=O)C(C)=O [Melengestrol acetate]
inactive: [1] 0.981 | Shigella flexneri 1.05 | Vibrio cholerae 1.03 | [2] 1.03 | P. vulgatus RND KO 0.993 | P. vulgatus WT 1.02 | [3] 1.01 | [4] 0.961

COc1cc(C(=O)NS(=O)(=O)c2ccccc2C)ccc1Cc1cn(C)c2ccc(NC(=O)OC3CCCC3)cc12 [Zafirlukast]
inactive: [1] 0.961 | Shigella flexneri 0.982 | Vibrio cholerae 0.966 | [2] 0.988 | P. vulgatus RND KO 0.84 | P. vulgatus WT 0.891 | [3] 1.01 | [4] 0.962

CC(C)(S)C(N)C(=O)O (racemic) [D,L-Penicillamine]
inactive: [1] 0.993 | Shigella flexneri 0.991 | Vibrio cholerae 0.996 | [2] 0.992 | P. vulgatus RND KO 1.01 | P. vulgatus WT 1.01 | [3] 1.01 | [4] 1

COc1ccc(-c2cc(=S)ss2)cc1 [Anethole-trithione]
inactive: [1] 1.02 | Shigella flexneri 1.05 | Vibrio cholerae 0.91 | [2] 1.19 | P. vulgatus RND KO 1.02 | P. vulgatus WT 1.04 | [3] 0.985 | [4] 0.91

CCCN[C@H]1CCc2nc(N)sc2C1 [Pramipexole dihydrochloride]
inactive: [1] 0.989 | Shigella flexneri 0.972 | Vibrio cholerae 0.989 | [2] 0.994 | P. vulgatus RND KO 0.988 | P. vulgatus WT 0.997 | [3] 0.992 | [4] 0.999

CN(C/C=C/c1ccccc1)Cc1cccc2ccccc12 [Naftifine hydrochloride]
inactive: [1] 1.01 | Shigella flexneri 1.01 | Vibrio cholerae 0.933 | [2] 1.04 | P. vulgatus RND KO 0.996 | P. vulgatus WT 1.01 | [3] 0.998 | [4] 0.932

CC[C@]12CCCN3CCc4c(n(c5ccccc45)[C@@](O)(C(=O)OC)C1)[C@@H]32 [Vincamine]
inactive: [1] 1.02 | Shigella flexneri 0.979 | Vibrio cholerae 0.995 | [2] 0.989 | P. vulgatus RND KO 1.02 | P. vulgatus WT 1.05 | [3] 1.02 | [4] 1

C[C@H]1O[C@H](O[C@H]2[C@H](O)[C@@H](O)[C@@H](O[C@@H]([C@H](O)[C@@H](O)C=O)[C@H](O)CO)O[C@@H]2CO)[C@H](O)[C@@H](O)[C@@H]1N[C@H]1C=C(CO)[C@@H](O)[C@H](O)[C@H]1O [Acarbose]
inactive: [1] 1.04 | Shigella flexneri 0.995 | Vibrio cholerae 0.999 | [2] 1.01 | P. vulgatus RND KO 1.01 | P. vulgatus WT 0.884 | [3] 1.03 | [4] 1

C#Cc1cccc(Nc2ncnc3cc(OCCOC)c(OCCOC)cc23)c1 [Erlotinib]
inactive: [1] 1 | Shigella flexneri 1.03 | Vibrio cholerae 1.02 | [2] 0.995 | P. vulgatus RND KO 0.967 | P. vulgatus WT 0.989 | [3] 0.997 | [4] 0.938

CC[N+](CC)(CC)CCC(O)(c1ccccc1)C1CCCCC1 (stereo not drawn) [Tridihexethyl chloride]
inactive: [1] 1 | Shigella flexneri 1.03 | Vibrio cholerae 1.05 | [2] 1 | P. vulgatus RND KO 1.06 | P. vulgatus WT 1.07 | [3] 1.02 | [4] 0.686

O=C(O)CN(CCN(CC(=O)O)CC(=O)O)CCN(CC(=O)O)CC(=O)O [Pentetic acid]
inactive: [1] 1 | Shigella flexneri 1.01 | Vibrio cholerae 1.03 | [2] 1.07 | P. vulgatus RND KO 1.05 | P. vulgatus WT 1.08 | [3] 1.02 | [4] 0.998

O=C(N/N=C/c1ccc([N+](=O)[O-])o1)c1ccc(O)cc1 [Nifuroxazide]
active: [1] 0.866 | Shigella flexneri 0.189 | Vibrio cholerae 0.623
inactive: [2] 0.96 | P. vulgatus RND KO 0.883 | P. vulgatus WT 0.861 | [3] 0.924 | [4] 0.862

C=C1c2cccc(O)c2C(O)=C2C(=O)[C@]3(O)C(O)=C(C(N)=O)C(=O)[C@@H](N(C)C)[C@@H]3[C@@H](O)[C@H]12 [Methacycline hydrochloride]
active: [1] 0.00318 | Shigella flexneri 0.0126 | Vibrio cholerae 0.0374 | [2] 0.0389 | P. vulgatus RND KO 0.0122 | P. vulgatus WT 0.00531 | [3] 0.000703 | [4] 0.00224

COc1ccc(C(=O)c2ccccc2)c(O)c1 [Oxybenzone]
inactive: [1] 1.03 | Shigella flexneri 1.03 | Vibrio cholerae 1 | [2] 1 | P. vulgatus RND KO 1.05 | P. vulgatus WT 1.06 | [3] 1 | [4] 0.954

CN(C)CC/C=C1/c2ccccc2Sc2ccc(Cl)cc21 [Chlorprothixene hydrochloride]
active: Vibrio cholerae 0.817
inactive: [1] 0.997 | Shigella flexneri 0.988 | [2] 0.996 | P. vulgatus RND KO 0.904 | P. vulgatus WT 0.887 | [3] 0.999 | [4] 0.912

CC(C)[C@H](N)C(=O)OCCOCn1cnc2c(=O)nc(N)[nH]c21 [Valacyclovir hydrochloride]
inactive: [1] 0.993 | Shigella flexneri 1.03 | Vibrio cholerae 0.995 | [2] 1.01 | P. vulgatus RND KO 0.999 | P. vulgatus WT 1.02 | [3] 1 | [4] 1.02

Nc1nc2n[nH]nc2c(=O)[nH]1 [Azaguanine-8]
inactive: [1] 1.01 | Shigella flexneri 1.05 | Vibrio cholerae 1.01 | [2] 0.996 | P. vulgatus RND KO 1.01 | P. vulgatus WT 0.999 | [3] 0.987 | [4] 1.01

CC1CNc2c(cccc2S(=O)(=O)N[C@@H](CCCNC(=N)N)C(=O)N2CC[C@@H](C)C[C@@H]2C(=O)O)C1 (stereo partly drawn) [Argatroban]
inactive: [1] 1 | Shigella flexneri 1.03 | Vibrio cholerae 1 | [2] 1.02 | P. vulgatus RND KO 1.03 | P. vulgatus WT 1.06 | [3] 1.01 | [4] 0.996

CC1(C)S[C@@H]2[C@H](NC(=O)[C@H](C(=O)O)c3ccsc3)C(=O)N2[C@H]1C(=O)O [Ticarcillin sodium]
active: [1] 0.00595 | Shigella flexneri 0.178 | Vibrio cholerae 0.116 | [2] 0.0593 | P. vulgatus RND KO 0.00834 | P. vulgatus WT 0.0131 | [3] 0.00844 | [4] 0.0028

CC(=O)N(CC(C)C(=O)O)c1c(I)cc(I)c(N)c1I (stereo not drawn) [Iocetamic acid]
inactive: [1] 0.985 | Shigella flexneri 0.948 | Vibrio cholerae 0.939 | [2] 0.99 | P. vulgatus RND KO 0.984 | P. vulgatus WT 0.974 | [3] 0.989 | [4] 0.988

CC(=O)O[C@H]1C(=O)[C@@]2(C)[C@H]([C@H](OC(=O)c3ccccc3)[C@]3(O)C[C@H](OC(=O)[C@H](O)[C@@H](NC(=O)c4ccccc4)c4ccccc4)C(C)=C1C3(C)C)[C@]1(OC(C)=O)CO[C@@H]1C[C@@H]2O [Paclitaxel]
inactive: [1] 1.02 | Shigella flexneri 1.01 | Vibrio cholerae 1.02 | [2] 0.998 | P. vulgatus RND KO 0.881 | P. vulgatus WT 0.8 | [3] 1.01 | [4] 1.02

CC1c2cccc(O)c2C(O)=C2C(=O)C3(O)C(O)=C(C(N)=O)C(=O)C(N(C)C)C3C(O)C21 (stereo not drawn) [Doxycycline hydrochloride]
active: [1] 0.00452 | Shigella flexneri 0.00494 | Vibrio cholerae 0.018 | [2] 0.0395 | P. vulgatus RND KO 0.012 | P. vulgatus WT 0.00631 | [3] 0.00375 | [4] 0.00276

O=C1NCC2(CCN(CCc3ccccc3)CC2)O1 [Fenspiride hydrochloride]
inactive: [1] 0.967 | Shigella flexneri 0.947 | Vibrio cholerae 0.994 | [2] 0.971 | P. vulgatus RND KO 0.988 | P. vulgatus WT 0.974 | [3] 1 | [4] 0.993

COc1c2occc2c(OC)c2c(=O)cc(C)oc12 [Khellin]
inactive: [1] 1 | Shigella flexneri 1.05 | Vibrio cholerae 0.983 | [2] 1.01 | P. vulgatus RND KO 1 | P. vulgatus WT 1.02 | [3] 1.02 | [4] 0.985

Cc1oncc1C(=O)Nc1ccc(C(F)(F)F)cc1 [Leflunomide]
inactive: [1] 0.989 | Shigella flexneri 0.988 | Vibrio cholerae 0.914 | [2] 1 | P. vulgatus RND KO 0.957 | P. vulgatus WT 1 | [3] 0.996 | [4] 0.896

CCCCc1oc2ccccc2c1C(=O)c1cc(I)c(OCCN(CC)CC)c(I)c1 [Amiodarone hydrochloride]
inactive: [1] 0.999 | Shigella flexneri 1.04 | Vibrio cholerae 1 | [2] 1.02 | P. vulgatus RND KO 1.02 | P. vulgatus WT 1.06 | [3] 1.04 | [4] 1.02

O=C(O)c1cn(C2CC2)c2cc(N3CCNCC3)c(F)cc2c1=O [Ciprofloxacin hydrochloride monohydrate]
active: [1] 0.00833 | Shigella flexneri 0.0218 | Vibrio cholerae 0.0273 | [2] 0.0762 | P. vulgatus RND KO 0.0296 | [3] 0.00642 | [4] 0.00798
inactive: P. vulgatus WT 0.679

CC(N/C(=N\C#N)Nc1ccncc1)C(C)(C)C (stereo not drawn) [Pinacidil monohydrate]
inactive: [1] 0.991 | Shigella flexneri 1 | Vibrio cholerae 0.998 | [2] 0.982 | P. vulgatus RND KO 1.07 | P. vulgatus WT 1.06 | [3] 1.01 | [4] 0.976

Nc1nc2c(ncn2COCCO)c(=O)[nH]1 [Acyclovir]
inactive: [1] 1.01 | Shigella flexneri 1.01 | Vibrio cholerae 1.01 | [2] 0.995 | P. vulgatus RND KO 1.05 | P. vulgatus WT 1.02 | [3] 1 | [4] 1

Fc1ccc(C(c2ccc(F)cc2)N2CCN(C/C=C/c3ccccc3)CC2)cc1 [Flunarizine dihydrochloride]
inactive: [1] 1.04 | Shigella flexneri 1.04 | Vibrio cholerae 1.01 | [2] 1.02 | P. vulgatus RND KO 1.01 | P. vulgatus WT 1.03 | [3] 1.02 | [4] 0.987

O=C(CCCN1CCC(O)(c2ccc(Br)cc2)CC1)c1ccc(F)cc1 [Bromperidol]
inactive: [1] 1.02 | Shigella flexneri 0.984 | Vibrio cholerae 0.999 | [2] 0.997 | P. vulgatus RND KO 0.999 | P. vulgatus WT 1.01 | [3] 0.998 | [4] 0.974

Nc1ccc(S(=O)(=O)NC(=O)c2ccccc2)cc1 [Sulfabenzamide]
inactive: [1] 1.02 | Shigella flexneri 1.03 | Vibrio cholerae 1.06 | [2] 1.04 | P. vulgatus RND KO 1.05 | P. vulgatus WT 1.1 | [3] 1 | [4] 1.01

CCCc1nc2c(C)cc(-c3nc4ccccc4n3C)cc2n1Cc1ccc(-c2ccccc2C(=O)O)cc1 [Telmisartan]
inactive: [1] 1 | Shigella flexneri 1.02 | Vibrio cholerae 1.02 | [2] 1.01 | P. vulgatus RND KO 0.852 | P. vulgatus WT 0.897 | [3] 0.996 | [4] 0.995

COC(c1ccccc1)(c1ccccc1)[C@H](Oc1nc(C)cc(C)n1)C(=O)O [Ambrisentan]
inactive: [1] 0.98 | Shigella flexneri 1.02 | Vibrio cholerae 1.01 | [2] 1.01 | P. vulgatus RND KO 0.997 | P. vulgatus WT 0.983 | [3] 0.991 | [4] 0.99

CCCCOc1cc(C(=O)NCCN(CC)CC)c2ccccc2n1 [Dibucaine]
inactive: [1] 1 | Shigella flexneri 1.03 | Vibrio cholerae 1.03 | [2] 1.05 | P. vulgatus RND KO 1.04 | P. vulgatus WT 1.01 | [3] 1.01 | [4] 0.993

CN1CCC(=C2c3ccccc3C=Cc3ccccc32)CC1 [Cyproheptadine hydrochloride]
inactive: [1] 0.998 | Shigella flexneri 1 | Vibrio cholerae 0.91 | [2] 1 | P. vulgatus RND KO 0.97 | P. vulgatus WT 0.976 | [3] 1.01 | [4] 0.969

From the supplement of paper PMC12350171
